Here are results for six compounds from PubChem BioAssay (NCI).

The panel holds about 79,000 compounds, 15% with a hit somewhere; the sample as a whole holds those more often. Unmarked numbers belong to inactive results. Calls of active or inactive are those of the source. Rule as the data show it: active = growth inhibition above about 70%; inactive = the rest.

Test [1] can be described thus: NCI Yeast Anticancer Drug Screen. Data for the rad50 strain (AID 155).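 Also: 0% = growth of vehicle-only cultures of the same strain.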 The settings on record: S. cerevisiae rad50 strain growth inhibition, stronger effect = higher value. The gist of the method:
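DNA repair mutant yeast, compound exposure, growth read-out; inhibition is taken relative to vehicle.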

Test [2] can be described thus: NCI Yeast Anticancer Drug Screen. Data for the mec2-1 strain (AID 157). The conditions noted are these: S. cerevisiae mec2-1 strain, stronger effect = higher value. In short, it runs like this:
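Readout is yeast growth inhibition, normalised to vehicle-treated controls, in the mec2-1 strain exposed to compound.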

The nature of test [3]: NCI Yeast Anticancer Drug Screen. Data for the sgs1 mgt1 strain (AID 161).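 Also: 0% = growth of cultures given vehicle only.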 The conditions noted are these: S. cerevisiae sgs1 mgt1 strain, stronger effect = higher value. The gist of the method:
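Growth of a repair-deficient yeast mutant was monitored after compound treatment and expressed as inhibition relative to vehicle-treated cultures.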

Test [4] in a line: NCI Yeast Anticancer Drug Screen. Data for the cln2 rad14 strain (AID 165).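 Also: 0% = growth equal to vehicle treated cultures.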 The conditions noted are these: S. cerevisiae cln2 rad14 strain, stronger effect = higher value. The gist of the method: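 Relative to vehicle controls, growth inhibition of compound-treated cln2 rad14 yeast was recorded.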
Test [5] can be described thus: NCI Yeast Anticancer Drug Screen. Data for the bub3 strain (AID 167). The conditions noted are these: S. cerevisiae bub3 mutant strain, stronger effect = higher value. In short, it runs like this:
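In this screen, a yeast mutant lacking normal mitotic checkpoint function is challenged with compound. Relative growth versus vehicle gives the inhibition value.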

Test [6] in a line: NCI Yeast Anticancer Drug Screen. Data for the mlh1 rad18 strain (AID 175). The conditions noted are these: S. cerevisiae mlh1 rad18 strain growth inhibition, stronger effect = higher value. The gist of the method: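 Test agents were incubated with a yeast strain of defined genotype (DNA damage repair defect). Inhibition of growth was derived by comparison with vehicle-exposed cultures.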

[7] abbreviates: at 5.0 µM (retest, dose inferred, filed as 0.5).
Where [8] appears, read: at 50.0 µM (retest, dose inferred, filed as 5.0).

Consider `CCOc1ccc(NC(=O)/C(=N\N)C(C(=O)OC)c2nc3ccc(Cl)cc3[nH]c2=O)cc1` (stereo not drawn), for which the growth inhibition in test [1] (setting [7]) is -14%; in test [1] (setting [8]), -17%; in test [1] (at 50.0 µM), -12.9%; in test [2] (setting [7]) it was -1%; in test [2] (setting [8]), -10%; in test [2] (at 50.0 µM), -13.1%. The growth inhibition in test [3] (setting [7]) is -8%; in test [3] (setting [8]), -3%; in test [3] (at 50.0 µM), -24.4%; in test [4] (setting [7]) it was -25%; in test [4] (setting [8]) it was -8%; in test [4] (at 50.0 µM) it was 80.2% (active). The growth inhibition in test [5] (setting [7]) is -6%; in test [5] (setting [8]) it was 5%; in test [5] (at 50.0 µM), -26.5%; in test [6] (setting [7]), -7%; in test [6] (setting [8]), -8%; in test [6] (at 50.0 µM), -1.5%.
On to `COc1ccc(/C=C2/C(=O)ON=C2C)cc1`, for which the growth inhibition was 12% in test [1] (setting [7]); 10% in test [1] (setting [8]); 76% (active) in test [1] (at 50.0 µM); 5% in test [2] (setting [7]); 41% in test [2] (setting [8]); 45.8% in test [2] (at 50.0 µM). In addition, the growth inhibition was -6% in test [3] (setting [7]); 29% in test [3] (setting [8]); 41.8% in test [3] (at 50.0 µM); -12% in test [4] (setting [7]); 26% in test [4] (setting [8]); 46% in test [4] (at 50.0 µM). The growth inhibition in test [5] (setting [7]) was 11%; in test [5] (setting [8]), 23%; in test [5] (at 50.0 µM), 88.5% (active); in test [6] (setting [7]), 11%; in test [6] (setting [8]) it was 12%; in test [6] (at 50.0 µM), 23.7%.
Take `O=[N+]([O-])c1ccc(C2N(Cc3ccc(Cl)cc3)CCN2Cc2ccc(Cl)cc2)cc1`: the growth inhibition in test [1] (setting [7]) is 58%; in test [1] (setting [8]), 94% (active); in test [1] (at 50.0 µM) it was 82.2% (active); in test [2] (setting [7]), 48%; in test [2] (setting [8]) it was 97% (active); in test [2] (at 50.0 µM), 56.5%. The growth inhibition was 79% (active) in test [3] (setting [7]); 100% (active) in test [3] (setting [8]); 85.8% (active) in test [3] (at 50.0 µM); 51% in test [4] (setting [7]); 95% (active) in test [4] (setting [8]); 64.5% in test [4] (at 50.0 µM). Further, the growth inhibition in test [5] (setting [7]) is 78% (active); in test [5] (setting [8]) it was 99% (active); in test [5] (at 50.0 µM), 87.6% (active); in test [6] (setting [7]), 79% (active); in test [6] (setting [8]) it was 98% (active); in test [6] (at 50.0 µM), 79.8% (active).
With `CCCCCCCCCCCCNCCCc1ccccc1`, the growth inhibition was 99% (active) in test [1] (setting [7]); 98% (active) in test [1] (setting [8]); 98.1% (active) in test [1] (at 50.0 µM); 100% (active) in test [2] (setting [7]); 99% (active) in test [2] (setting [8]); 99.2% (active) in test [2] (at 50.0 µM). The growth inhibition in test [3] (setting [7]) was 100% (active); in test [3] (setting [8]), 99% (active); in test [3] (at 50.0 µM), 98.5% (active); in test [4] (setting [7]) it was 99% (active); in test [4] (setting [8]), 97% (active); in test [4] (at 50.0 µM), 98.8% (active). The growth inhibition was 99% (active) in test [5] (setting [7]); 99% (active) in test [5] (setting [8]); 98% (active) in test [5] (at 50.0 µM); 99% (active) in test [6] (setting [7]); 99% (active) in test [6] (setting [8]); 98.5% (active) in test [6] (at 50.0 µM).
For `O=C1c2ccccc2C(=O)c2c(O)c(Cl)cc(O)c21`, the growth inhibition in test [1] (setting [7]) is 3%; in test [1] (setting [8]), 20%; in test [1] (at 50.0 µM) it was 15.9%; in test [2] (setting [7]) it was 2%; in test [2] (setting [8]), 26%; in test [2] (at 50.0 µM), 1.3%. The growth inhibition in test [3] (setting [7]) was 7%; in test [3] (setting [8]), 71% (active); in test [3] (at 50.0 µM) it was 38.3%; in test [4] (setting [7]), 5%; in test [4] (setting [8]) it was 9%; in test [4] (at 50.0 µM) it was -55.6%. The growth inhibition in test [5] (setting [7]) was 4%; in test [5] (setting [8]), 38%; in test [5] (at 50.0 µM), -2.2%; in test [6] (setting [7]), 6%; in test [6] (setting [8]), 57%; in test [6] (at 50.0 µM), 78% (active).
In the case of `CN(C)c1ccc(/C=C/c2cc[n+](C)c(/C=C/c3ccc(N(C)C)cc3)c2)cc1`, the growth inhibition is 98% (active) in test [1] (setting [7]); 96% (active) in test [1] (setting [8]); 91% (active) in test [1] (at 50.0 µM); 100% (active) in test [2] (setting [7]); 95% (active) in test [2] (setting [8]); 93.3% (active) in test [2] (at 50.0 µM). For the same compound, the growth inhibition in test [3] (setting [7]) is 98% (active); in test [3] (setting [8]), 93% (active); in test [3] (at 50.0 µM), 93.2% (active); in test [4] (setting [7]), 99% (active); in test [4] (setting [8]), 97% (active); in test [4] (at 50.0 µM) it was 92.8% (active). Further, the growth inhibition in test [5] (setting [7]) was 96% (active); in test [5] (setting [8]), 95% (active); in test [5] (at 50.0 µM), 91.8% (active); in test [6] (setting [7]) it was 100% (active); in test [6] (setting [8]), 96% (active); in test [6] (at 50.0 µM), 91% (active).
